Hit rate of the full screen: of about 400,000 compounds, about 13,000 (3.2%) were called active. Inconclusive results (about 18%) are left out. What follows is part of a selection rich in actives, with near analogues and random picks from the rest. Unmarked numbers belong to inactive results. Calls come from the whole dose curve; as a rule, active = well fitted cell-killing curve with a large enough effect; inconclusive = small, poorly fitted or top-dose-only effect, or effect the other way; inactive = flat fitted curve, though single readings scatter.
experiment: qHTS assay for MDR1-selective chemotherapeutics: Primary screen using the drug-selected MDR subline cells KB-V1; settings: KB-V1 MDR cells viability, CellTiter-Glo, 72 h; series mostly up to 46.1 µM; activity change, negative = cytotoxicity: at the top concentration; note: nearly all actives have a fitted effect of over 60% in size
Description: A prime difficulty in effectively treating cancer is the development of cellular resistance to multiple structurally unrelated anticancer drugs, a phenomenon known as multidrug resistance (MDR). […] Numerous strategies to overcome P-gp-mediated MDR have been explored, including the design of drugs that evade recognition and efflux, and development of inhibitors to block efflux and restore drug accumulation. […] An alternative approach is to exploit resistance by identifying drugs that target MDR cells over the non-resistant parental cells from which they were selected. […] The development of MDR1-selective agents represents a new strategy for resolving multidrug resistance, as it remains a long-standing clinical challenge for cancer chemotherapy.
Our goal is to identify compounds that selectively kill P-gp-expressing MDR cells. We will identify MDR1-selective compounds by comparing toxicity of compounds in the screening library against parental, drug-naive (KB-3-1) adenocarcinoma cells as well as their drug-selected MDR sub-line (KB-V1). The differential toxicity of compounds against these two cell lines will be used to identify MDR1-selective compounds, whose cytotoxicity is potentiated, rather than diminished, by P-gp expression. This assay will be utilized to conduct a quantitative high-throughput screen (qHTS) in collaboration with the NIH Chemical Genomics Center to identify selective agents, and probe hits arising from the screen will be validated using secondary assays and characterized through a well-established follow-up research program. This screen was run against the entire NCGC library collection of about 400,000 compounds.
NIH Molecular Libraries Probe Production Network [MLPCN]
NIH Chemical Genomics Center [NCGC]
PI: Michael Gottesman, National Cancer Institute, NIH
Briefly, 5 microL of media containing either KB-V1 cells (columns 1-2, 4-48) are dispensed into Greiner white, treated solid-bottom 1536-well assay plates (media-only control is added to column 3). Compounds are then transferred via Kalypsys pin tool equipped with 1536-pin array (10 nL slotted pins, V&P Scientific, San Diego, CA). Following addition of compound, the plates are incubated at 37 degrees C for 72 hours. CellTiter-Glo (2.5 µL/well) is then added, and the plates are read in a ViewLux reader (Perkin-Elmer, clear luminescence filter, 1 second exposure, 1x binning) following a 10 minute incubation. All cells are dispensed in DMEM phenol-red free media containing 10% FBS.
Library plates were screened starting from the lowest and proceeding to the highest concentration. Vehicle-only plates, with DMSO being pin-transferred to columns 5-48, will be inserted uniformly at the beginning and the end of each library in order to monitor and record any shifts in the background, which can be affected by reagent dispensers or loss in enzyme activity over time. Screening data will be corrected, normalized, and concentration-effect relationships will be derived by using publicly-available NCGC, NCATS curve fitting algorithms (http://ncgc.nih.gov/pub/openhts).
% is set by controls: 0 for no effect and ±100 for the full control effect; potency is the fitted concentration of half-maximal effect.

SMILES | activity change, negative = cytotoxicity | Potency
COc1ccc(N(CC(=O)NCCc2ccc(Cl)cc2)S(=O)(=O)c2c(C)nn(C)c2C)cc1 | -2.24% | 
S=c1[nH]nc(-c2cc(-c3ccccc3)n[nH]2)n1/N=C/c1c2ccccc2cc2ccccc12 | 3.84% | 
Cc1cccc(C(=O)N[C@H](C(=O)NCc2cccs2)C(C)C)c1 |  | 9.2 µM (active)
O=C(COC(=O)CCc1ccc(S(=O)(=O)N2CCOCC2)cc1)Nc1cccc(Cl)c1 | 4.26% | 
CC1(C(=O)NS(=O)(=O)c2ccc(C#N)cc2)CCN1C(=O)CC1CCCC1 (stereo not drawn) | 1.86% | 
Cc1cc(C)c2cc(CN(Cc3nnnn3Cc3ccc(F)cc3)C3CCCC3)c(=O)[nH]c2c1 | -1.44% | 
O=C(CNC(=O)c1ccc(Br)o1)Nc1ccccc1 | 16% | 
C[C@H](CO)N1C[C@H](C)[C@H](CN(C)C(=O)Nc2ccc3c(c2)OCO3)Oc2ncc(Br)cc2C1=O | 0% | 
Cc1nn(CC(=O)Nc2ccc(N(C)C)cc2)c(C)c1[N+](=O)[O-] | -5% | 
CS(=O)c1ccc(/C=C2\C=Cc3ccccc32)cc1 (stereo not drawn) | 0% | 
CNC(=O)C1CN(C(=O)c2cccc(S(=O)(=O)N3CCc4ccccc43)c2)c2ccccc2O1 (stereo not drawn) | -22.8% | 
COc1ccc(C2=NN(C(=O)CSc3nnnn3C)C(c3ccco3)C2)cc1 (stereo not drawn) | 56% | 
CC(OC(=O)c1cccc(S(=O)(=O)N2CCOCC2)c1)C(=O)NCC1CCCCC1 (stereo not drawn) | 2.96% | 
O=C(c1cn2ccccc2n1)N1CCc2c([nH]c3ccccc23)C1c1ccccn1 (stereo not drawn) | -24.4% | 
CCC(=O)N1CCC(C)(C(=O)Nc2cc(OC)c(OC)c(OC)c2)C1 (stereo not drawn) | 5.6% | 
N#CC1=C(SCc2ccccc2)NC(=O)C(C#N)C12CCCC2 (stereo not drawn) |  | 14.6 µM (active)
CC1(C(=O)NS(=O)(=O)c2ccccc2)CCN1C(=O)Cc1ccc(-c2ccccc2)cc1 (stereo not drawn) | 2.72% | 
COC(=O)c1ccc(C2C(C(=O)Nc3ccccc3)=C(C)Nc3nc4ccccc4n32)cc1 (stereo not drawn) | -5.17% | 
C[C@H]1CN([C@@H](C)CO)C(=O)CCCn2cc(nn2)CO[C@@H]1CN(C)S(=O)(=O)c1cccc(C#N)c1 | -8.91% | 
Cc1c(NC(=S)NCc2ccc(F)cc2)cccc1[N+](=O)[O-] | -18.7% | 
CCn1c(Cc2ccccc2)nnc1SCC(=O)Nc1ccccc1 |  | 20.6 µM (active)
CC(=O)Nc1ccc(C=Cc2ccc([N+](=O)[O-])cc2)cc1 | 8.12% | 
N=c1n(Cc2ccc(Cl)cc2)c2ccccc2n1CC(O)c1ccco1 (stereo not drawn) |  | 20.6 µM (active)
Cc1cccc(CN2CCN(C3CN(Cc4ccccc4)S(=O)(=O)C3)CC2)c1 (stereo not drawn) | 1.24% | 

SMILES | activity change, negative = cytotoxicity | Potency
CC(C)CNC(=O)C1(C)CCCN1C(=O)CSc1ccccc1 (stereo not drawn) | 2.38% | 
O=C1C(Sc2cccc(F)c2)=C[C@@]2(O)CC[C@@H](O)[C@]1(Sc1cccc(F)c1)[C@H]2O | -13.7% | 
Cc1cc(C)c2sc(NC(=O)c3ccc(S(=O)(=O)N4CCCC4)cc3)nc2c1 | 0% | 
O=C(O)c1ccccc1-c1cccc2nncn12 | 0.0342% | 
CC1(C)CC(=O)C=C(c2ccccc2CO)C1=O | 0% | 
CC(=O)C[C@@H]1OC[C@H](CO)N1S(=O)(=O)c1ccc(C)cc1 | -0.307% | 
CN1CCN(C(=O)c2ccc(-c3cc4nc(NCc5cccnc5)n(C)c(=O)c4s3)cc2)CC1 | -13.5% | 
CCn1c(CSc2ncccn2)nnc1SCC(=O)N1c2ccccc2CC1C (stereo not drawn) |  | 11.6 µM (active)
COC(=O)C[C@@H]1C=C[C@@H](NS(=O)(=O)c2cccc(OC)c2)[C@@H](CO)O1 | -3.47% | 
O=C(CSc1nnc2scc(-c3ccc(F)cc3)n12)NCc1ccco1 | -5.87% | 
c1ccc(Cc2c(-c3ccco3)nc3c4ccccc4ccn23)cc1 | -25.8% | 
Cc1ccc(S(=O)(=O)N2CCOCC2)cc1C(=O)NC(=S)N(Cc1ccccc1)C(C)C |  | 11.6 µM (active)
Cc1ccc(-c2ccc(C3=CC(=O)CC(C)(C)C3=O)cc2)cc1 | -4.78% | 
C[C@H]1CN([C@@H](C)CO)C(=O)CCCn2cc(nn2)CO[C@@H]1CN(C)S(=O)(=O)c1ccc(-c2ccccc2)cc1 | 13.4% | 
COc1cccc(NC(=O)CSC2=Nc3ccccc3C3=NC(CC(=O)NC4CCCCC4)C(=O)N23)c1 (stereo not drawn) | 2.59% | 
CN(Cc1ccccc1)c1ccc(/C=C/c2ccnc3ccccc23)cc1 | -10.1% | 
Cc1ccc2c(c1)c1c(c(=O)n(-c3ccccc3)c(=O)n1CC(=O)c1ccc(Cl)cc1)n2C | -17.9% | 
O=C(NC1CC1)c1cccc(Br)c1 | 7.99% | 
CCN(CC(=O)Nc1ccc(OC)cc1)C(=O)c1ccc(=O)n(Cc2ccccc2)n1 |  | 18.4 µM (active)
CCCC12CN3CC(CCC)(CN(C1)C3c1c[nH]c3ccc(OC)cc13)C2=O (stereo not drawn) | 2.68% | 
COc1ccccc1OCCOc1ccc(/C=N/n2cnnc2)cc1 | 13.5% | 
O=C1NC(c2cccc(Cl)c2)Nc2ccccc21 (stereo not drawn) |  | 8.2 µM (active)
Cc1ccc(Cn2c(=O)n(CCCC(=O)NCc3ccccc3Cl)c(=O)c3ccccc32)cc1 | -1% | 
O=S(=O)(c1ccc(SCc2ccccc2)nc1)N1CCCCCC1 | -12.3% | 

Source: PubChem BioAssay AID1347076 (National Center for Advancing Translational Sciences (NCATS), 2019)
